DT40 TDP1 CPT – growth inhibition of DT40 Tdp1-/-;hTDP1 cells with camptothecin (screen for TDP1 inhibitors); chicken DT40 Tdp1-/-;hTDP1 cells + 20 nM CPT, ATP luminescence, 48 h; Potency, µM (series often up to 46.2 µM), hits mostly inhibitors; hit rate 12% among 420,000; AID 686979; also: nearly all actives have a fitted effect of over 55% in size
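Chicken DT40 Tdp1-/- cells stably complemented with human TDP1 were seeded at 400 cells/well in medium containing 20 nM camptothecin, exposed to pin-transferred compounds, and grown at 37 °C for at least 48 hr. Viability was read as ATP luminescence.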
IL1B secr inh – blocks inflammasome-driven IL-1 beta release. THP-1 LPS/ATP IL-1B secretion, AlphaLISA, 16 h; hits give low values. hit rate 4.7% among 360,000. activity change, % at 57.5 µM; in the data active = activity change below about -50%; inconclusive = mostly about -30% to -49%
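THP-1 cells pretreated 1 hr with compounds (up to 57.5 uM final), then stimulated with LPS (250 ng/mL final) plus ATP (1.25 mM final); secreted IL-1B measured by AlphaLISA after 16 hr, decreased signal indicating inhibition.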
uPA surface inh – inhibitors of cell surface uPA generation | hit rate 0.31% among 330,000 | Potency, µM (series often up to 38.3 µM), actives largely listed as inhibitors | cell surface uPA generation assay, qHTS; active = well fitted inhibition curve with a large enough effect; inconclusive = small, poorly fitted or top-dose-only effect; inactive = no such curve, though single readings can be large or run the other way; tested in mouse RAW 264.7 cells; also: nearly all actives have a fitted effect of over 55% in size
HT1080 IDH1KD tx – toxicity to HT-1080 IDH1 knockdown cells (counter line) | HT-1080 IDH1 knockdown viability, ATP luminescence, 48 h | Potency, µM (highest dose often 46.1 µM), hits mostly cytotoxic | hit rate 2% among 360,000
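Viability of IDH1-knockdown HT-1080 fibrosarcoma cells was assessed by CellTiter-Glo after 48 h at 37 °C with titrated compound; concentration-effect curves were classified by fit quality and response size.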
HT1080-NT tox – kills 2HG-producing HT-1080-NT fibrosarcoma cells; Potency, µM (titrated, usually from 46.1 µM), actives largely listed as cytotoxic; hit rate 1.6% among 360,000; HT-1080-NT fibrosarcoma viability, CellTiter-Glo ATP luminescence, 48 h; AID 686970;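 also: NT is the 2HG producing partner of a matched IDH1 knockdown line; nearly all actives have a fitted effect of over 55% in size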
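Compounds were tested in concentration-response format on HT-1080-NT cells for 48 hours at 37 degrees C. Cell viability came from CellTiter-Glo luminescence; curves were classified by r2, response magnitude and activity.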
DT40 TDP1 no CPT – qHTS for Inhibitors of human tyrosyl-DNA phosphodiesterase 1 (TDP1): qHTS in cells in absence of CPT; DT40 Tdp1-/- hTDP1 cells, no CPT, ATP luminescence, 48 h; Potency, µM (titrated, usually from 46.2 µM), actives largely listed as inhibitors; hit rate 15% among 420,000; AID 686978, 2013; also: nearly all actives have a fitted effect of over 55% in size
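Stably hTDP1-transfected Tdp1-null chicken DT40 cells were treated with library compounds minus camptothecin and grown for at least 48 hr at 37 °C, after which cellular ATP was quantified by luminescence.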
Numbers stand for hits; . = inactive; ? = inconclusive; / = not tested or not shown. An excerpt weighted towards active compounds, which were near 19% of everything screened. Unless noted, calls follow the shape of the dose curve; as a rule, active = well fitted curve in the direction sought with a large enough effect; inconclusive = small, poorly fitted or top-dose-only effect, or another doubt; inactive = no such curve, though single readings can be large; an effect the other way counts as inactive or inconclusive.

SMILES	DT40 TDP1 CPT	IL1B secr inh	uPA surface inh	HT1080 IDH1KD tx	HT1080-NT tox	DT40 TDP1 no CPT
Cc1cccc(OCc2ccc(-c3nc(C#N)c(N4CCC(C(N)=O)CC4)o3)o2)c1	16.4µM	/	/	/	/	?
CCc1ccc(NC(=O)c2nc(SCc3ccccc3F)ncc2Cl)cc1	.	/	/	/	/	.
CC(C)(C)NC(=O)C(c1ccco1)N(C(=O)Cn1nnc(-c2ccc(F)cc2)n1)c1ccccc1F (configuration not stated)	29µM	?	/	?	.	16µM
Cc1ccc(C(=O)CC2(O)C(=O)N(Cc3ccc4c(c3)OCO4)c3ccccc32)cc1 (configuration not stated)	?	.	.	.	.	?
O=C(CCCN1C(=O)/C(=C/c2cccs2)SC1=S)NNC(=O)c1ccc(F)cc1	26µM	.	.	.	.	?
COCCNC(=O)c1sc2ncn(CC(=O)Nc3ccc(C)c(Cl)c3)c(=O)c2c1C	?	.	.	.	.	13µM
COc1ccc(Cl)cc1C(=O)NCC(c1ccc(N(C)C)cc1)N1CCOCC1 (configuration not stated)	?	/	/	/	/	16µM
O=C(/C=C/c1ccc(Cl)cc1)NC1CC2CCC1C2 (configuration not stated)	.	-99.0	.	.	.	?
C/C(=N\NS(=O)(=O)c1ccc(Cl)cc1)c1ccc(O)cc1	.	.	.	.	.	.
CC1CC(C)CN(C(=O)/C(=C\c2ccccc2)c2ccccc2)C1 (configuration not stated)	16.4µM	?	.	.	.	13µM
CCOC(=O)c1ccc(NC(=O)CSc2ccc(-c3ccccn3)nn2)cc1	21µM	.	.	?	?	18µM
CCOC(=O)C1CCN(C(=O)c2ccc3c(=O)n4c(nc3c2)CCCCC4)CC1	.	.	.	.	.	.
O=C(Nc1ccc(Oc2cccc(C(F)(F)F)c2)nc1)c1cccs1	21µM	-78	.	?	.	16µM
O=S(=O)(NCCc1ccccc1)c1cccc(S(=O)(=O)N2CCOCC2)c1	.	.	.	.	.	?
CC(NC(=O)Cc1ccc(S(=O)(=O)N2CCOCC2)s1)c1ccc(Cl)c(Cl)c1 (configuration not stated)	?	.	.	.	.	?
CCc1[nH]nc(C(=O)N2CCCC(N3CCN(c4ccccc4C)CC3)C2)c1C (configuration not stated)	16.4µM	.	.	.	.	?
COc1cc(/C=N/NC(=O)CSc2nc3ccccc3n2C)cc(OC)c1OC	.	.	.	.	.	?
Cc1noc(C)c1C(=O)N1CCC2(CCCN(Cc3ccccc3)C2)CC1	.	/	/	/	/	.
COc1ccc(S(=O)(=O)N2CCC[C@H]2C(=O)N2CCC[C@H]2C(=O)N[C@@H](C)c2ccccc2)cc1C	?	.	/	.	.	?
Cc1ccc2[nH]cc(C(=O)CN3CCN(C)CC3)c2c1	.	.	/	.	.	.
COc1ccc(-c2cc(C(=O)NCCc3ccc(OC)c(OC)c3)c3c(-c4ccc(F)cc4)[nH]nc3n2)cc1	.	/	/	/	/	.
CCOc1ccc(/C=C/c2ccc3ccccc3n2)cc1OCC	2.8µM	/	/	/	/	2.5µM
COC(=O)c1ccc2nc(-c3ccco3)c(Cc3cccc(Cl)c3)n2c1	?	.	/	.	.	16.4µM
COc1cc(/C=C2/CC/C(=C/c3ccc(O)c(OC)c3)C2=O)ccc1O	21µM	.	.	21µM	18µM	?
COc1ccccc1CNC(=O)C1CCN(S(=O)(=O)Cc2ccccc2)CC1	.	/	/	/	/	.
SMILES	DT40 TDP1 CPT	IL1B secr inh	uPA surface inh	HT1080 IDH1KD tx	HT1080-NT tox	DT40 TDP1 no CPT
CCOn1c(=O)c(-c2ccc(Br)cc2)[n+]([O-])c2ccccc21	.	.	.	.	.	.
Cc1cccc(N(CC(=O)N/N=C/c2ccc(C(=O)O)cc2)S(=O)(=O)c2ccccc2)c1C	.	.	.	.	.	?
CC1=[N+](C)c2c(ccc3cccnc23)C1(C)C	0.33µM	-112	.	?	?	1.8µM
CN(C)C(=O)COc1ccc(C(=O)/C=C/c2cccnc2)cc1	16µM	-101	.	?	?	13µM
CCCCn1c(NCc2cc(Br)ccc2O)nc2ccccc21	15µM	/	/	/	/	15µM
COc1cc2ccccc2cc1C(=O)N1CCN(c2ccccn2)CC1	.	.	.	.	.	.
O=C(Nc1ccccc1F)c1ccc(-n2cncn2)nc1	.	.	.	.	.	.
CC(C)(CO)CNC1CCCN(C2Cc3ccccc3C2)C1 (configuration not stated)	.	.	.	.	.	.
Cc1cc(NCCCN(C)C)n2c(nc3ccccc32)c1C#N	.	.	.	.	.	?
O=C(CSc1ccc(Cl)cc1)Nc1ccc(-c2nc3ccccc3[nH]2)cc1	12µM	.	.	?	?	8.2µM
Cc1nc(NC(=O)C23CC4CC(CC(C4)C2)C3)sc1Cc1ccc2c(c1)OCO2	?	.	.	.	.	21µM
CCCn1c(NCc2ccccc2NS(=O)(=O)c2ccc(C)cc2)nc2ccccc21	?	.	.	?	?	16µM
COC1CCN(Cc2c(C(=O)N3CCc4ccccc4C3)nc3ccc(Cl)cn23)CC1	.	.	.	.	.	.
C[C@H](NC(=O)N1CCn2c1nc1ccccc12)C(=O)N1CCCCC1	16µM	.	.	.	.	?
CCn1c(C(=O)NCc2ccccc2C)cc2oc3ccccc3c21	.	/	/	/	/	?
CSc1nc2nc3c(cc2c(=O)n1-c1ccccc1C)CCCC3	7.3µM	.	.	.	.	7.3µM
CCOC(=O)CCN(c1ccccc1)S(=O)(=O)c1ccc2[nH]c(=O)ccc2c1	.	/	/	/	/	.
CC1CCN(S(=O)(=O)c2ccc3ncn(CC(=O)N4CCN(C)CC4)c(=O)c3c2)CC1	.	.	.	.	.	.
COc1ccccc1CNS(=O)(=O)c1cc(C(=O)NCC2CCCO2)c(Cl)cc1Cl (configuration not stated)	.	.	.	.	.	.
CCCCn1c(O)c(N=Nc2ccccn2)c2ccccc21	?	.	.	.	.	?
CSc1nc2ccccc2cc1/C=C(\C#N)c1ccccc1	?	.	.	18.4µM	?	?
COc1ccc(/C=N/N(CCC(=O)NC(C)(C)C)C2=NS(=O)(=O)c3ccccc32)cc1	21µM	.	.	.	.	21µM
